# The supplement of paper PMC10849652
# Targets with a hit are over-represented here; the source holds about 7,900 in all. About 0.6% of all pairs of compound and target were hits. Values without a mark were called inactive.
# Legend:
# Test in all cases: log2 fold change, soluble protein after heating vs DMSO (PISA); higher = thermal stabilisation; K562 cells, 10 uM, 30 min; active = over 0.2 and 3.5 SD of the protein, either way, in both replicates (recomputed)
# bafetinib = compound: Cc1ccc(NC(=O)c2ccc(CN3CC[C@H](N(C)C)C3)c(C(F)(F)F)c2)cc1Nc1nccc(-c2cncnc2)n1 [bafetinib]
# Outline: (§1)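 Thermal stability values are relative to control samples and come from duplicates. They are expressed as log2 fold changes. For measurement, K562 cells (2×10^6 cells/mL) received 10 μM compound for 30 min, and aliquots were heated for 3 min over 48°C-58°C, pooled, and extracted at 4°C in PBS with 0.5% NP-40. Soluble protein, the supernatant after 21,000xg for 90 min, was quantified by TMTpro 16plex LC-MS/MS with equalised channel sums.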
# [1] = compound: Cc1cccc(CC(=O)N2CCc3c2ccc(-c2cn(C)c4ncnc(N)c24)c3F)n1
# Outline: as §1
# nilotinib = compound: Cc1cn(-c2cc(NC(=O)c3ccc(C)c(Nc4nccc(-c5cccnc5)n4)c3)cc(C(F)(F)F)c2)cn1 [nilotinib]
# Outline: as §1
# [2] = compound: Cc1nc(Nc2n[nH]c3c2CN(C(=O)N[C@H](CN(C)C)c2ccccc2)C3(C)C)c2sccc2n1
# Outline: as §1
# dasatinib = compound: Cc1nc(Nc2ncc(C(=O)Nc3c(C)cccc3Cl)s2)cc(N2CCN(CCO)CC2)n1 [dasatinib]
# Outline: as §1
# [3] = compound: Cc1ncc(-c2ccnc(Nc3ccc(S(C)(=O)=O)cc3)n2)n1C(C)C
# Outline: as §1
# [4] = compound: Cn1cc(-c2ccc3c(c2)CCN3C(=O)Cc2cccc(C(F)(F)F)c2)c2c(N)ncnc21
# Outline: as §1
# [5] = compound: Cn1cc(-c2ccc3nnc(C(F)(F)c4ccc5ncccc5c4)n3n2)cn1
# Outline: as §1
# tipifarnib = compound: Cn1cncc1[C@@](N)(c1ccc(Cl)cc1)c1ccc2c(c1)c(-c1cccc(Cl)c1)cc(=O)n2C [tipifarnib]
# Outline: as §1
# mubritinib = compound: FC(F)(F)c1ccc(/C=C/c2nc(COc3ccc(CCCCn4ccnn4)cc3)co2)cc1 [mubritinib]
# Outline: as §1
# [6] = compound: NC(=O)Nc1cc(-c2cccc(F)c2)sc1C(=O)N[C@H]1CCCNC1
# Outline: as §1
# [7] = compound: NC(=O)c1cnc(N[C@@H]2CCCC[C@@H]2N)nc1Nc1cccc(-n2nccn2)c1
# Outline: as §1
# [8] = compound: NC1(c2ccc(-c3nc4ccn5c(=O)[nH]nc5c4cc3-c3ccccc3)cc2)CCC1
# Outline: as §1
# [9] = compound: NCC(=O)Nc1ccc(-n2nc(C(F)(F)F)cc2-c2ccc3c(ccc4ccccc43)c2)cc1
# Outline: as §1
# entinostat = compound: Nc1ccccc1NC(=O)c1ccc(CNC(=O)OCc2cccnc2)cc1 [entinostat]
# Outline: as §1
# vorinostat = compound: O=C(CCCCCCC(=O)Nc1ccccc1)NO [vorinostat]
# Outline: as §1
# citarinostat = compound: O=C(CCCCCCNC(=O)c1cnc(N(c2ccccc2)c2ccccc2Cl)nc1)NO [citarinostat]
# Outline: as §1
# silmitasertib = compound: O=C(O)c1ccc2c(c1)nc(Nc1cccc(Cl)c1)c1ccncc12 [silmitasertib]
# Outline: as §1
# [10] = compound: O=C1NC(=O)C(c2cnc3ccccn23)=C1c1cn2c3c(cc(F)cc13)CN(C(=O)N1CCCCC1)CC2
# Outline: as §1
# [11] = compound: c1cc(OCCN2CCCCC2)cc(-c2n[nH]c3ccc(-c4nnc[nH]4)cc23)c1
# Outline: as §1
# UniProt P54578, sequence (P54578 whole entry, looked up): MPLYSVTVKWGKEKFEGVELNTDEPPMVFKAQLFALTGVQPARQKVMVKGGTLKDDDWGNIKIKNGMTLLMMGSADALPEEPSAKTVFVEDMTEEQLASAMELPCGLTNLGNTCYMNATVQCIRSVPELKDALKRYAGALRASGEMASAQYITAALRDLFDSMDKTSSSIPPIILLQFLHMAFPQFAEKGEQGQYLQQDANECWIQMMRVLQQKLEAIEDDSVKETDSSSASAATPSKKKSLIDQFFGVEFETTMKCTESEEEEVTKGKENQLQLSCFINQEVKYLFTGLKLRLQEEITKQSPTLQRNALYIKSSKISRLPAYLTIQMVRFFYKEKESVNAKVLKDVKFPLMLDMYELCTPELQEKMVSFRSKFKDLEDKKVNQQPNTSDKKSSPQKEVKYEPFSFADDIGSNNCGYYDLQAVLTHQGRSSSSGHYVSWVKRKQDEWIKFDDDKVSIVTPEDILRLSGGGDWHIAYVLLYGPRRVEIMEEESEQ
# UniProt P68366, sequence (P68366 whole entry, looked up): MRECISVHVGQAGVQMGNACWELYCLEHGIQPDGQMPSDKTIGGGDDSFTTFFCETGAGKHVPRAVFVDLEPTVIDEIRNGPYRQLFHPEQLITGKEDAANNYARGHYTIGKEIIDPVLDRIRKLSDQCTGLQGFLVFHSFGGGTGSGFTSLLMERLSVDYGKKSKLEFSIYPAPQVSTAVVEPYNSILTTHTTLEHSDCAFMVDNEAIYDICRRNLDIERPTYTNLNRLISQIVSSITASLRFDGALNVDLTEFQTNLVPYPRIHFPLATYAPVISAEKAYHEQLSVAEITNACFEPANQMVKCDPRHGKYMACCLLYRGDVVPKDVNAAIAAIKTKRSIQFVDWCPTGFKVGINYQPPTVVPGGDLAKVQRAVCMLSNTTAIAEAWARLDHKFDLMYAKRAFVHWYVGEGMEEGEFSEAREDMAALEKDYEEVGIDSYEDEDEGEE
# UniProt Q7Z6J8, sequence (Q7Z6J8 whole entry, looked up): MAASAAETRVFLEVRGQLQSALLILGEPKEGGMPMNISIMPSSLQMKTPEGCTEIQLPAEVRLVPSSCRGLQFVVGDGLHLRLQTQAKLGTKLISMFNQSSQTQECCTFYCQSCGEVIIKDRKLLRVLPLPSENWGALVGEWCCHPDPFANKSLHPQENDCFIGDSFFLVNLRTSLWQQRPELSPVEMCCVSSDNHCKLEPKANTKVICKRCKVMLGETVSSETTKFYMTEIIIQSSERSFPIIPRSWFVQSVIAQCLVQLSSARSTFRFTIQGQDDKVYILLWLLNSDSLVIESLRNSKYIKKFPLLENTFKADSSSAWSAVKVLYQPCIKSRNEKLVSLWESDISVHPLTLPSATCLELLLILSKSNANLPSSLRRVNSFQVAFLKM
# UniProt O43592, sequence (O43592 whole entry, looked up): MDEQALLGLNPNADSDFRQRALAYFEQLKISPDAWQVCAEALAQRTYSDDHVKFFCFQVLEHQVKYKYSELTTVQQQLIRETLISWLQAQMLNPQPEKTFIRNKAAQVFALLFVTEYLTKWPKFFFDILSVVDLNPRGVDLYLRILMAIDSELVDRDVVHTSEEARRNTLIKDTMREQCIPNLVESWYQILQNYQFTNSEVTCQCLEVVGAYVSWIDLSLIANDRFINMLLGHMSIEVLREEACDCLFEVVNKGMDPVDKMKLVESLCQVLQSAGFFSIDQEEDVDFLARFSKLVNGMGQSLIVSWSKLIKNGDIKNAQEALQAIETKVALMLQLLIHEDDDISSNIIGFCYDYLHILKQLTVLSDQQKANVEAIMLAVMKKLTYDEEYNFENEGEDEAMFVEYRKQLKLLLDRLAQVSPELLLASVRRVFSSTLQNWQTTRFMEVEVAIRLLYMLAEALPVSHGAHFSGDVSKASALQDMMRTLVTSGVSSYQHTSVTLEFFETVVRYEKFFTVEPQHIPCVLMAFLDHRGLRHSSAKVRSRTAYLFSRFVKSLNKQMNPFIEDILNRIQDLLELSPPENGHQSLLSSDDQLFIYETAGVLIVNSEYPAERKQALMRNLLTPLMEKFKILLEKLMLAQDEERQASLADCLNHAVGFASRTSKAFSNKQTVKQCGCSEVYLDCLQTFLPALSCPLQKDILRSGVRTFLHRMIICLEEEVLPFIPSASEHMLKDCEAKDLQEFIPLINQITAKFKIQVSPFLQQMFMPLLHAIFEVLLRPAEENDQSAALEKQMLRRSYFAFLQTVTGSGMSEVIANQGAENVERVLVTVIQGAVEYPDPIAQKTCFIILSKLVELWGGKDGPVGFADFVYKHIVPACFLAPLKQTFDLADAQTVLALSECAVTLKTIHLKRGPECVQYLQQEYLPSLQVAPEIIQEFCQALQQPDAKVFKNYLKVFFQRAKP
# UniProt Q15061, sequence (Q15061 whole entry, looked up): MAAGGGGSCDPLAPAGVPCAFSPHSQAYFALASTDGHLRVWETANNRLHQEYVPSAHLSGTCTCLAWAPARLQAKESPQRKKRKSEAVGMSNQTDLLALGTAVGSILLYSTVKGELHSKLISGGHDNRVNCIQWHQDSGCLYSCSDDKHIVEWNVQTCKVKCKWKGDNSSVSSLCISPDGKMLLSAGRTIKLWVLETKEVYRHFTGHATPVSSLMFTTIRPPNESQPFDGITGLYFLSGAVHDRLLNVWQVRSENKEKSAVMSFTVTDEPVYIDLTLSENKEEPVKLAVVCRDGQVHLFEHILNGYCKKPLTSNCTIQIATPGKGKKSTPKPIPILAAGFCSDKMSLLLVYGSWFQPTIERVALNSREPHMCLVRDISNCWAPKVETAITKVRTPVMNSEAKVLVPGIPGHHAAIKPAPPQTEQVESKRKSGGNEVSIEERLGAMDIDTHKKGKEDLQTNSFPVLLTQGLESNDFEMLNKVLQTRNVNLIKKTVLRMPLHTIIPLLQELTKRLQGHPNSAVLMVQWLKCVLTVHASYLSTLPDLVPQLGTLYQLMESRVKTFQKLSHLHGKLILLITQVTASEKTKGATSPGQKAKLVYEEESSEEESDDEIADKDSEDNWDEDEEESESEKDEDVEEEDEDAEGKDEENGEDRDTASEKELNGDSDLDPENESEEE
# UniProt O60763, sequence (O60763 whole entry, looked up): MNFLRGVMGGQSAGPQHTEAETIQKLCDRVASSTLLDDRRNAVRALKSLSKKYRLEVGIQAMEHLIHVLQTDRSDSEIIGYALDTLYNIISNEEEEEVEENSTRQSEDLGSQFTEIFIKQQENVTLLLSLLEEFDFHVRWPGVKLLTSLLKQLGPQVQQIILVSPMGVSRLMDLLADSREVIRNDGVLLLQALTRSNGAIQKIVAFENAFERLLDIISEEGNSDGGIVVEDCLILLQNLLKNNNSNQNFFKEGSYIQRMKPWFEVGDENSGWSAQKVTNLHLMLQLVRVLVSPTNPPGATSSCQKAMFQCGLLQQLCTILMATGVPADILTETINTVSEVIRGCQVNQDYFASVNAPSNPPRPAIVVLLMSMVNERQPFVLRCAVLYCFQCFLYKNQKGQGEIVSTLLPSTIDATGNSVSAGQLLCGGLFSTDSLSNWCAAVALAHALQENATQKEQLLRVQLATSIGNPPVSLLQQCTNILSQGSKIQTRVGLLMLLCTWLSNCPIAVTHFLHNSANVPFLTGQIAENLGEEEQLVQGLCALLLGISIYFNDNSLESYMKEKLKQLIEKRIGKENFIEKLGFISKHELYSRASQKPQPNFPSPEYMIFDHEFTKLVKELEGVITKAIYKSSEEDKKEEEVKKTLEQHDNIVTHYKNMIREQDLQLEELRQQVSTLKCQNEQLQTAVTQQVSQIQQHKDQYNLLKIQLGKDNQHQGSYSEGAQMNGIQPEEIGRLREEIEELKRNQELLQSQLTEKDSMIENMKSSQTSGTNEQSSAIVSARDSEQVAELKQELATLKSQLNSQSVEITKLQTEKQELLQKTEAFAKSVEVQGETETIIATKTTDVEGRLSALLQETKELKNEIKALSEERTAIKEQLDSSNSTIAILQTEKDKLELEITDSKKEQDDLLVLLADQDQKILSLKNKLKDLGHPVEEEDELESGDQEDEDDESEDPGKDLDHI
# UniProt Q9Y5K5, sequence (Q9Y5K5 whole entry, looked up): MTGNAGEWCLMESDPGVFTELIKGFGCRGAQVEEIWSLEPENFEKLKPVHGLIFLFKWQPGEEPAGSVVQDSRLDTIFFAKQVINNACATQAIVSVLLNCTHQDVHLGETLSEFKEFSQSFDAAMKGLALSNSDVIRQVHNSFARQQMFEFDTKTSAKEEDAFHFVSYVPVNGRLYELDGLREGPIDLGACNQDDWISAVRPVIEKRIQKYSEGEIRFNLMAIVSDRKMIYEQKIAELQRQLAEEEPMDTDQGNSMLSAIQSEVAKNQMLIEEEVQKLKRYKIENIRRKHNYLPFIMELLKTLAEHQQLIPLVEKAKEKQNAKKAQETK
# UniProt Q96FX7, sequence (Q96FX7 whole entry, looked up): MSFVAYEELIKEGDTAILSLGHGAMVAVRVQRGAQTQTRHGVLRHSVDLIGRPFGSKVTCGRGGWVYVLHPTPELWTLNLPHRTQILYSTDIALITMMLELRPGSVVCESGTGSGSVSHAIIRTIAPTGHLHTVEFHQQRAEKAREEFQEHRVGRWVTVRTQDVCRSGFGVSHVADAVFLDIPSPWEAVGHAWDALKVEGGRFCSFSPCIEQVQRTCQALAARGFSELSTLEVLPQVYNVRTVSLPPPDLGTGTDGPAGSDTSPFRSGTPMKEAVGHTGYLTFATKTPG
Target,log2 fold change (bafetinib),log2 fold change [1],log2 fold change (nilotinib),log2 fold change [2],log2 fold change (dasatinib),log2 fold change [3],log2 fold change [4],log2 fold change [5],log2 fold change (tipifarnib),log2 fold change (mubritinib),log2 fold change [6],log2 fold change [7],log2 fold change [8],log2 fold change [9],log2 fold change (entinostat),log2 fold change (vorinostat),log2 fold change (citarinostat),log2 fold change (silmitasertib),log2 fold change [10],log2 fold change [11]
UBR2 (UniProt Q8IWV8),0.021,0.072,0.02,0.01,-0.107,-0.069,-0.023,0.058,-0.095,0.011,-0.007,0.038,0.039,0.007,0.049,0.137,0.05,0.061,0.044,-0.14
UHRF1BP1L (UniProt A0JNW5),0.055,-0.002,0.105,0.005,-0.003,-0.029,0.036,0.038,-0.065,0.007,-0.004,-0.017,-0.028,0.055,-0.024,-0.035,-0.032,0.015,-0.052,-0.013
TRMT61A (UniProt Q96FX7),-0.051,0.047,0.036,0.046,0.011,-0.07,-0.11,-0.016,0.043,-0.125,0.027,0.017,0.17,0.101,-0.029,0.03,0.005,0.099,0.293,-0.146
UBE3D (UniProt Q7Z6J8),-0.036,-0.047,0.043,-0.001,-0.071,0.037,0.003,0.013,-0.049,0.009,-0.019,0.012,-0.004,0.027,0.074,0.056,0.012,0.067,-0.032,-0.164
USP14 (UniProt P54578),-0.03,0.012,-0.006,-0.026,-0.087,0.015,-0.001,-0.065,-0.067,0.029,-0.008,-0.006,-0.161,-0.057,0.025,-0.03,0.051,0.007,-0.029,0.005
TMEM214 (UniProt Q6NUQ4),0.017,0.029,-0.117,-0.02,-0.071,0.023,-0.022,-0.041,-0.047,0.005,-0.01,0.049,-0.003,0.022,0.003,0.047,-0.01,0.006,0.02,-0.022
XPOT (UniProt O43592),-0.014,0.013,-0.083,-0.012,-0.13,0.083,-0.075,0.066,-0.173,0.077,-0.04,-0.103,-0.241,-0.061,0.063,0.031,0.069,0.134,0.057,-0.047
WDR43 (UniProt Q15061),-0.041,-0.052,-0.013,0.033,0.015,0.102,-0.022,0.013,0.005,-0.024,0.023,0.03,0.068,-0.023,-0.029,-0.078,0.007,0.051,-0.007,-0.027
USP15 (UniProt Q9Y4E8),-0.01,0.047,-0.064,-0.082,-0.099,0.005,0.021,0.044,-0.081,0.023,-0.017,-0.078,-0.185,-0.066,0.052,0.044,0.064,0.035,-0.016,-0.022
TUBA4A (UniProt P68366),0.038,-0.028,-0.011,0.008,-0.102,-0.009,0.047,0.051,-0.073,0.073,0.004,-0.02,-0.063,0.028,-0.024,0.062,0.031,-0.065,-0.059,0.009
TRMT2A (UniProt Q8IZ69),0.059,-0.001,0.021,-0.048,-0.019,-0.064,0,0.009,0.03,-0.005,-0.031,-0.128,-0.091,-0.003,0.022,0.03,-0.03,-0.003,0.018,-0.062
UGDH (UniProt O60701),0.018,0.062,-0.045,-0.377 (active),-0.043,-0.24,0.151,0.09,-0.034,0.202,-0.062,-0.124,-0.033,-0.095,0.064,-0.027,0.145,-0.102,-0.31 (active),0
TOM1 isoform 2 (UniProt O60784),-0.122,0.026,-0.055,-0.104,-0.034,0.116,-0.015,-0.012,0.022,-0.033,-0.002,-0.104,-0.066,-0.082,-0.045,-0.119,0.056,-0.019,-0.026,-0.081
UCHL5 (UniProt Q9Y5K5),0.014,0.045,-0.06,-0.071,-0.152,0.007,0.012,0,-0.093,-0.001,-0.003,-0.029,-0.124,-0.045,0.048,0.063,0.08,0.04,-0.084,-0.026
WDR37 isoform 2 (UniProt Q9Y2I8),0.039,-0.093,-0.073,0.039,0.005,-0.05,-0.024,0.017,0.083,-0.021,-0.041,-0.01,-0.052,-0.08,-0.004,-0.068,-0.012,-0.059,0.032,-0.162
USO1 isoform 2 (UniProt O60763),-0.055,0.036,-0.039,-0.024,-0.052,0.032,-0.017,-0.003,-0.068,0.032,-0.009,0,-0.101,-0.024,0.032,0.018,0.032,0.059,-0.035,-0.013
